# Assay results taken from PubChem BioAssay AID1259416 (Broad Institute, 2018).
# Values joined by “and” are separate entries in the source; they are usually repeats but may differ in a detail not shown here. Equal values may be shown once. The whole screen tested about 69,000 compounds, of which about 2,600 (3.8%) were called active. No stated cut-off is given here; in the data, active means activity change below about -70% (passing the limit was not always enough); inconclusive means no clear call, values can overlap the other calls. Many of the other results were omitted from the sample, so actives are more common in it than they were. Some structures have more than one record in an assay (separate samples or runs), and their calls can disagree.
# Experiment: T. gondii growth inhibition with IFN-gamma, primary screen, cell-based (AID 1259416);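 further: host cells are HeLa cells infected with Toxoplasma gondii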
# Conditions: Toxoplasma gondii growth in IFN-gamma-treated host cells; stronger effect = lower value; concentration not given here
row,Structure (SMILES),"activity change, negative = inhibition"
1,CC(=O)O[C@H]1CC[C@@]2(C)C(=CCC3C2CC[C@]2(C)C(=O)CCC32)C1 (stereo partly drawn),-55.1% (inactive)
2,Cc1nc(N2CCCN3CCC[C@H]3C2)c2cnn(C)c2n1,2.34% (inactive)
3,CN1CCC2(COCc3cnc(NCc4ccco4)nc32)C1 (stereo not drawn),-59.4% (inactive)
4,CCc1cnc(C)nc1N1CCC2(CC1)CN(C)CCN2C,-5.22% (inactive)
5,O=C(Nc1cccc(F)c1)N1CC2CNC(C2)C1 (stereo not drawn),-49% (inactive)
6,CC(C)N1C[C@H]2CN(C(=O)c3cccs3)C[C@@H]2C1,13.5% (inactive)
7,COc1ccc(CN2CCCC23CCCN(C(=O)Cc2ccc(Cl)cc2)C3)cc1F (stereo not drawn),84.8% (inactive)
8,c1ccc2c(c1)[I+]c1ccccc1-2,-75.9% (active) and -69.4% (inactive)
9,CC(NC(=O)c1c(O)c2cccnc2n(Cc2ccccc2)c1=O)c1ccccc1 (stereo not drawn),-120% (active)
10,C=CCNC(=O)c1cn(Cc2ccc(C)o2)cc(C(=O)N2CCCCCCC2)c1=O,-1.9% (inactive)
11,CCN1CCO[C@@H]2CN(Cc3ccc4ccccc4n3)C[C@H]2C1,-44.8% (inactive)
12,COc1ccc(NC(=O)c2cc3cccnc3n(Cc3ccc(Cl)cc3)c2=O)c(OC)c1,113% (inactive)
13,CC[N+]1(C)CCCC(OC(=O)C(O)(c2ccccc2)c2ccccc2)C1 (stereo not drawn),-81.7% (active) and 11.1% (inactive) and 46.8% (inactive)
14,CCCCCCCCCCCCCC(=O)O[C@@H]1[C@@H](C)[C@@]2(O)[C@@H](C=C(CO)C[C@]3(O)C(=O)C(C)=C[C@@H]23)[C@@H]2C(C)(C)[C@]12OC(C)=O,-78.2% (active) and -67.3% (inactive)
15,COc1ccc2c(c1)C1(CCN(C(=O)C(C)(C)NC(=O)OCc3ccccc3)CC1)CC2CC(=O)O (stereo not drawn),0.749% (inactive)
16,CN(Cc1ncc[nH]1)C1CCC2(CCNCC2)CC1,-23.6% (inactive)
17,O=C(Nc1ccccc1)c1c(O)c2cccnc2n(Cc2ccccc2)c1=O,-29% (inactive)
18,C/C=C/c1ccc(C2[C@@H]3CN(S(C)(=O)=O)C[C@H]2N3)cc1 (stereo partly drawn),4.19% (inactive)
19,CC(Cc1ccccn1)N(C)Cc1ncc[nH]1 (stereo not drawn),15.6% (inactive)
20,CCc1ccc(NC(=O)c2cc3cccnc3n(Cc3ccccc3F)c2=O)cc1,49.4% (inactive)
21,CC(C)(Cc1c[nH]c2ccc(Cl)cc12)NCCOc1ccccc1OCC1CC1,-75.1% (active) and -81.3% (active)
22,CO[C@@H]1CCN(C(=O)c2ccc(C)cn2)[C@H]2CN(CC3CC3)C[C@@H]12,294% (inactive)
23,CC(C)c1ccc(NC(=O)c2cc3cccnc3n(Cc3ccc(Cl)cc3)c2=O)cc1,70.6% (inactive)
24,COc1ccc(OC)c(NC(=O)c2cc3cccnc3n(Cc3ccccc3F)c2=O)c1,10.9% (inactive)
25,COc1cc([C@@H]2c3cc4c(cc3[C@H](OC(C)=O)[C@H]3COC(=O)[C@H]23)OCO4)cc(OC)c1OC,-81.8% (active)
26,Cc1cc(C)cc(NC(=O)c2c(O)c3cccnc3n(Cc3ccccc3)c2=O)c1,135% (inactive)
27,CNC(=O)[C@H]1CC2CN(C(=O)Cc3cccs3)CC2N1C (stereo partly drawn),-9.27% (inactive)
28,c1cc(-c2cccc3c2CCNC3)cc(-n2cnnc2)c1,-1.55% (inactive)
